Reference: PubChem BioAssay
The source made the active and inactive calls.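 The calls were made as follows, unless noted: active = inhibition above 20% together with a positive visual image hit; inconclusive = visual image hit but inhibition not above 20%; inactive = no visual image hit.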

Key:
[1] = inhibitors of TNFa-induced NFkB p65 translocation, primary screen, imaging, HUVEC, MLSMR starter and 10KST1 sets (AID 438); settings: HUVEC TNFa-induced p65 nuclear translocation; cell count: measured here: nuclei count (cytotoxicity indicator), at 2.08 µM unless noted; inhibition: at 2 µM, stronger effect = higher value unless noted;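 also: compound added about 3h40 before a 20 min TNFalpha stimulation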;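 as to inhibition: signal is the nuclear over cytoplasmic p65 intensity ratio per well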
[2] = inhibitors of mutant huntingtin aggregation, primary screen, imaging, exon1htt(103Q)mCFP cells, high-content imaging (AID 483;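 active = visual image review flags a hit and inhibition of aggregation exceeds 20%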;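 also: compound exposure lasted 3 days before fixation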;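 as to nuclei count: percent of the per-plate median nuclei count of sample wells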); settings: exon1htt(103Q)mCFP cell line, aggregate imaging, at 2 µM; inhibition of aggregation: stronger effect = higher value; nuclei count: measured here: cell count, toxicity
[3] = inhibitors of E-selectin induction by TNFa, primary screen, imaging, HUVEC, immunofluorescence, MLSMR starter and 10KST1 sets (AID 487;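 active = visually confirmed hit in the image check and inhibition above 20%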;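 as to inhibition: signal is fraction of cell area covered by stained E-selectin grains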;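 as to nuclei count: 100% = median nuclei count of all wells on the same plate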); settings: HUVEC TNFalpha-induced E-selectin immunofluorescence imaging, at 2 µM; inhibition: stronger effect = higher value; nuclei count: measured here: cell number, toxicity
[4] = target: Voltage-gated potassium channel subunit beta-2 (Rattus norvegicus) (UniProt P62483); experiment: KvBeta enzyme negative modulators, primary screen, biochemical, NADPH fluorescence (AID 622;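 active = fluorescence slope higher than the sample average by over 3 SD, cut at about -0.22 in these data, passing the limit was not always enough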;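 also: slope of raw intensity against log time taken from 70 to 1610 s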); settings: recombinant KvBeta, 4-cyanobenzaldehyde reduction, at 10 µM, stronger effect = higher value
Voltage-gated potassium channel subunit beta-2 (Rattus norvegicus), sequence (P62483 whole entry, looked up): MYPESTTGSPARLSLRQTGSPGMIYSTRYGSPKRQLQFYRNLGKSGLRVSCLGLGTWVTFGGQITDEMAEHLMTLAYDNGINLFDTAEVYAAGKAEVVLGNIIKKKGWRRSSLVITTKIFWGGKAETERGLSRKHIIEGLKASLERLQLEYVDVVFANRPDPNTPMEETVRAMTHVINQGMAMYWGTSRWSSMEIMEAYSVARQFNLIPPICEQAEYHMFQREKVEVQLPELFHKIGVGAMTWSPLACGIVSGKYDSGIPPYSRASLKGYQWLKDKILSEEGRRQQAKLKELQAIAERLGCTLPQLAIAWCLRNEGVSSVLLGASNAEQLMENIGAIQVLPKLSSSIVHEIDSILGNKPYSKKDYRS

[5] = target: Voltage-gated potassium channel subunit beta-2 (Rattus norvegicus) (UniProt P62483); experiment: KvBeta positive modulators, primary screen, biochemical, NADPH fluorescence (AID 623;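 active = NADPH fluorescence slope more negative than the mean of all samples by about 3 SD, 99.7% confidence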;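 also: fluorescence intensity change per second fitted from 20 to 320 s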); settings: Recombinant KvBeta, NADPH fluorescence decrease slope, 10 min; at 10 µM; stronger effect = lower value
[6] = target: Alpha-2C adrenergic receptor (Homo sapiens) (UniProt P18825); experiment: modulators of alpha2C/GIRK thallium flux, primary screen, cell-based, HEK293 alpha2C/GIRK1/2 (AID 624;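 active = fluorescence slope after compound addition differing from the mean of all screened samples at 99.7% confidence, in either direction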;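 also: slope of fluorescence ratio to pre-addition baseline per second over 15 to 24 s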); settings: thallium flux BTC fluorescence, at 10 µM, actives lie on both sides
Alpha-2C adrenergic receptor (Homo sapiens), sequence (P18825 whole entry, looked up): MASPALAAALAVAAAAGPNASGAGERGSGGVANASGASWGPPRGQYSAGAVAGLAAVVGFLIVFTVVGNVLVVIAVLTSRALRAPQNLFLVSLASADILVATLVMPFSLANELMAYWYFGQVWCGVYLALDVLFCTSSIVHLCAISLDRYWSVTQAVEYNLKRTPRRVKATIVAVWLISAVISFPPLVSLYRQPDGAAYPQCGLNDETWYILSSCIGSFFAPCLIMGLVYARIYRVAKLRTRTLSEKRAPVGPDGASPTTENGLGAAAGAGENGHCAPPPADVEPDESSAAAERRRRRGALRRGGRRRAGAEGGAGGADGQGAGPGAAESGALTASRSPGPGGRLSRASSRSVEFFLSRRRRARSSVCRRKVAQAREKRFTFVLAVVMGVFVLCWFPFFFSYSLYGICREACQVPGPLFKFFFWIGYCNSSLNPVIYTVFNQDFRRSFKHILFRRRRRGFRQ

[7] = inhibitors of Sendai virus-induced IRF3 signaling, primary screen, TLR/RLR signaling modifier project, cell-based, Sendai virus stimulus, luciferase, 10K MLSCN set (AID 602276;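 active = inhibition at or above 50% at 10 µM; inactive = inhibition below 50%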;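 also: firefly luciferase from ISG56 promoter only with Renilla not read in this screen; 0% = Sendai virus plus DMSO and 100% = medium plus DMSO without virus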); settings: HEK293 RL24 IRF3 luciferase reporter, at 10 µM, stronger effect = higher value
[8] = inhibitors of poly I:C-induced TLR3 signaling, primary screen, cell-based, poly I:C stimulus, luciferase, 10K MLSCN set (AID 602277;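 active = inhibition of the reporter signal at or above 50%; inactive = inhibition below 50%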); settings: HEK293-TLR3 RL24 IRF3 luciferase reporter, at 10 µM, stronger effect = higher value

SMILES	cell count [1]	inhibition [1]	inhibition of aggregation [2]	nuclei count [2] [%]	inhibition [3]	nuclei count [3] [%]	fluorescence slope [4]	NADPH fluorescence slope [5]	slope [6]	inhibition [7]	inhibition [8]
CCOc1cccc(N2C(=O)CC(=O)NC2=O)c1	351	-3.3% (inactive)	-8.7% (inactive)	109	-63.8% (inactive)	107	-0.524 (inactive)	-1.6e-06 (inactive)	0.00568 (inactive)	2.1% (inactive)	3.82% (inactive)
O=C(c1sc2ccccc2c1Cl)N1CCC2(CC1)OCCO2	388	2.5% (inactive)	-5.9% (inactive)	107	-59.7% (inactive)	105	-0.405 (inactive)	3e-05 (inactive)	0.00266 (inactive)	-10.2% (inactive)	-29.6% (inactive)
Cc1ccc(Cn2c(C)c3cnn(CC(=O)N4CCC5(CC4)OCCO5)c(=O)c3c2C)cc1	471	-6.5% (inactive)	-6.5% (inactive)	110	-135% (inactive)	110	-0.332 (inactive)	-6.2e-05 (inactive)	0.0048 (inactive)	9.46% (inactive)	-2.44% (inactive)
CC(C)C(=O)c1cn(Cc2ccccc2C#N)c2ccccc12	504	3.5% (inactive)	11.4% (inactive)	72.7	-24.8% (inactive)	99.8	-0.376 (inactive)	3.6e-05 (inactive)	0.00712 (inactive)	17.4% (inactive)	20.1% (inactive)
CC(C)(C)C(O)C(Oc1ccc(Cl)cc1)n1cncn1 (stereo not given)	268	4.3% (inactive)	5.1% (inactive)	93	-5.1% (inactive)	131	-0.592 (inactive)	-2.7e-05 (inactive)	0.00646 (inactive)	15.5% (inactive)	32.5% (inactive)
COc1ccc(C(=O)C(C)(C)NO)cc1	653	-4.6% (inactive)	12.4% (inactive)	94.3	-81.1% (inactive)	119	-0.62 (inactive)	1.3e-05 (inactive)	0.00701 (inactive)	12.6% (inactive)	26.7% (inactive)
COC(=O)C1C2c3ccccc3OC1(C)N=c1s/c(=C/c3cnn(C)c3C)c(=O)n12 (stereo not given)	469	10.9% (inactive)	0.9% (inactive)	115	-82.7% (inactive)	112	-0.332 (inactive)	-4.9e-05 (inactive)	0.00428 (inactive)	15.6% (inactive)	23.4% (inactive)
COc1ccccc1/C=C1/C(=N/O)C2CCN1CC2	548	-15% (inactive)	-6.2% (inactive)	76.9	42.2% (inactive)	105	-0.467 (inactive)	-1.3e-05 (inactive)	0.00314 (inactive)	9.04% (inactive)	36.5% (inactive)
Cc1cnn(C2CCN(C)CC2)c1N	791	-7.4% (inactive)	-22.3% (inactive)	75.4	0.5% (inactive)	110	-0.495 (inactive)	1.3e-05 (inactive)	0.00651 (inactive)	-8.1% (inactive)	14.8% (inactive)
CN1CCN(c2c[nH]c(=O)[nH]c2=O)CC1	446	0% (inactive)	-25.3% (inactive)	90.3	-143% (inactive)	105	-0.495 (inactive)	-3.4e-05 (inactive)	0.00648 (inactive)	2.56% (inactive)	19.8% (inactive)
CN1CCN(c2nc3ccccc3c(=O)n2-c2ccccc2)CC1	568	-2.3% (inactive)	-4.9% (inactive)	70.3	-3.5% (inactive)	102	-0.57 (inactive)	-2.8e-05 (inactive)	0.00748 (inactive)	845% [above what the read-out allows, likely interference] (active)	50.1% (active)
CCOc1ccc(C2SCC(=O)Nc3c2c(=O)[nH]n3C2CCCCCC2)cc1 (stereo not given)	286	23.8% (inactive)	7.5% (inactive)	88.4	-14.2% (inactive)	102	-0.408 (inactive)	-2.7e-05 (inactive)	0.00778 (inactive)	-12.2% (inactive)	98.8% (active)
Cn1c(=O)cc(OCC(=O)N2CCN(C3CCCCC3)CC2)c2ccccc21	535	-5.5% (inactive)	14.2% (inactive)	81.7	-119% (inactive)	113	-0.533 (inactive)	-5e-05 (inactive)	0.00729 (inactive)	2.25% (inactive)	55.3% (active)
CC(C)OCCCNC(=O)c1c(N)n(CC2CCCO2)c2nc3ccccc3nc12 (stereo not given)	430	-6.7% (inactive)	-14.6% (inactive)	75	-83% (inactive)	196	-0.0369 (inactive)	2e-05 (inactive)	0.00623 (inactive)	11.4% (inactive)	19.9% (inactive)
CCOCC(=O)NC1CCSC1=O (stereo not given)	342	-5% (inactive)	17.7% (inactive)	75.2	10.8% (inactive)	95.3	-0.48 (inactive)	-4.8e-05 (inactive)	0.00601 (inactive)	18.6% (inactive)	23.1% (inactive)
CCCCOc1ccc(CN2CCN(CCO)CC2)cc1	644	2.9% (inactive)	-4.6% (inactive)	115	-3.3% (inactive)	96.5	-0.43 (inactive)	-0.00013 (inactive)	0.00523 (inactive)	5.26% (inactive)	10.1% (inactive)
Cc1nn(-c2ccccc2)c2c1CC1(C(=O)N(C)C(=O)N(C)C1=O)C1CCCCN21 (stereo not given)	438	-14.2% (inactive)	26.9% (inactive)	65.3	-8.8% (inactive)	101	-0.509 (inactive)	-2.5e-05 (inactive)	0.00545 (inactive)	-9.7% (inactive)	28.2% (inactive)
CCN(CC)CCN=Cc1c(O)n(CCC2=CCCCC2)c(=O)[nH]c1=O	677	-6% (inactive)	-1.5% (inactive)	94.9	5.2% (inactive)	104	-0.618 (inactive)	-1.2e-05 (inactive)	0.00557 (inactive)	-53.3% (inactive)	-117% (inactive)
Cc1ccc(C)c(NC(=O)CSc2nnc([C@@H](N)Cc3c[nH]c4ccccc34)o2)c1	282	9.5% (inactive)	-6.6% (inactive)	103	-8.3% (inactive)	92.8	-0.428 (inactive)	-1.2e-05 (inactive)	0.00513 (inactive)	9.6% (inactive)	24.2% (inactive)
CN(C)c1cc(N)c2c(n1)CCC2 (tested in a mixture with another compound)	443	-0.3% (inactive)	-9% (inactive)	98.2	-17.4% (inactive)	124	-0.376 (inactive)	-5.8e-05 (inactive)	0.00598 (inactive)	11.4% (inactive)	17.8% (inactive)
